Out of some 22,000 compounds screened, about 1,100 (5%) were called active. Rule as the data show it: active = activity score above about 55%; inconclusive = no clear call, values can overlap the other calls; inactive = below that. Many of the other results were omitted from the sample, so actives are more common in it than they were.

This assay can be described thus: T. cruzi growth inside host cells – cell-based, plate reader, single point, set 2, primary screen (AID 651903).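 Also: parasites and compound incubated about four days before reading; 0% = median of neutral control wells.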 The conditions noted are these: intracellular Trypanosoma cruzi in host cells, at 5.01 µM, hits give high values.
For the molecule `C[C@@H]1CCCCO[C@H](CN(C)Cc2ccncc2)[C@@H](C)CN([C@H](C)CO)C(=O)c2cc(NC(=O)CCCN(C)C)ccc2O1`, the activity score (inhibition) was -8.02% (inactive). As to `Cc1noc(C)c1NC(=O)Nc1ccc2c(c1)CC(=O)N([C@@H](C)CO)C[C@H](C)[C@@H](CN(C)CC1CCCCC1)O2`, the activity score (inhibition) is 4.18% (inactive). For `Cc1noc(C)c1NC(=O)Nc1ccc2c(c1)CC(=O)N([C@H](C)CO)C[C@@H](C)[C@@H](CN(C)Cc1ccc(C(F)(F)F)cc1)O2` the value was -9.04% (inactive). With `COc1ccc(NC(=O)Nc2ccc3c(c2)C(=O)N([C@@H](C)CO)C[C@H](C)[C@@H](CN(C)S(=O)(=O)c2ccc(Cl)cc2)O3)cc1`, the activity score (inhibition) is 16.5% (inactive). Regarding `COc1ccc(S(=O)(=O)N(C)C[C@H]2OCc3cnnn3CCCC(=O)N([C@H](C)CO)C[C@H]2C)cc1`, the activity score (inhibition) was 0.901% (inactive). For `C[C@H](CO)N1C[C@H](C)[C@H](CN(C)C(=O)Nc2ccccc2)Oc2c(NC(=O)Nc3ccc(C(F)(F)F)cc3)cccc2C1=O` the value was 70.2% (active); for `C[C@@H]1CN([C@@H](C)CO)C(=O)c2cc(NS(=O)(=O)c3ccc(Cl)cc3)ccc2O[C@H]1CN(C)S(=O)(=O)c1cn(C)cn1`, -11.5% (inactive); for `CC(C)NC(=O)Nc1cccc2c1O[C@H](CN(C)S(=O)(=O)c1ccccc1)[C@@H](C)CN([C@@H](C)CO)C2=O`, 0.345% (inactive). For `COc1cccc(-c2cnc3c(c2)C(=O)N([C@H](C)CO)C[C@H](C)[C@H](CN(C)C(=O)NC(C)C)O3)c1` the value was 3.35% (inactive). For `C[C@H]1CN([C@@H](C)CO)C(=O)c2cccc(NC(=O)CCCCCC(=O)Nc3ccccc3N)c2O[C@@H]1CN(C)S(=O)(=O)c1cn(C)cn1` the value was -40.6% (inactive). As to `C[C@H]1CN([C@@H](C)CO)C(=O)c2cc(NC(=O)Nc3ccc4c(c3)OCO4)ccc2O[C@@H]1CN(C)CC1CCCCC1`, the activity score (inhibition) is 8.83% (inactive). For `C[C@H]1CN([C@@H](C)CO)C(=O)c2cccc(NC(=O)Nc3ccc(C(F)(F)F)cc3)c2O[C@H]1CN(C)S(=O)(=O)c1ccccc1` the value was 11.5% (inactive); for `C[C@H]1CN([C@@H](C)CO)C(=O)Cc2cc(NS(=O)(=O)c3ccc(Cl)cc3)ccc2O[C@@H]1CN(C)S(=O)(=O)c1ccccc1`, 9.06% (inactive); for `C[C@@H]1CN([C@H](C)CO)C(=O)Cc2cc(NC(=O)Cc3cn(C)c4ccccc34)ccc2O[C@@H]1CN(C)S(=O)(=O)c1ccccc1`, 47.8% (inactive). For `C[C@@H]1CN([C@@H](C)CO)C(=O)Cc2cc(NC(=O)C3CCCCC3)ccc2O[C@@H]1CN(C)Cc1ccc(-c2ccccc2)cc1` the value was 43.3% (inactive); for `C[C@H]1CN([C@@H](C)CO)C(=O)c2cccc(NS(=O)(=O)c3ccccc3)c2O[C@@H]1CN(C)S(=O)(=O)c1cn(C)cn1`, -19.1% (inactive); for `C[C@@H]1CN([C@H](C)CO)C(=O)Cc2cc(NC(=O)Nc3ccc(F)cc3)ccc2O[C@@H]1CN(C)C(=O)Nc1ccc2c(c1)OCO2`, -18.5% (inactive). For `C[C@H]1CN([C@@H](C)CO)C(=O)Cc2cc(NS(=O)(=O)c3ccc(Cl)cc3)ccc2O[C@H]1CN(C)S(C)(=O)=O` the value was -19.4% (inactive); for `COc1ccc(CN(C)C[C@@H]2Oc3ccc(NS(=O)(=O)c4ccc(OC)cc4)cc3C(=O)N([C@H](C)CO)C[C@H]2C)cc1`, 3.29% (inactive). For the molecule `C[C@@H]1CN([C@H](C)CO)C(=O)Cc2cc(NC(=O)Cc3ccccc3)ccc2O[C@@H]1CN(C)Cc1ccccc1`, the activity score (inhibition) is 5.2% (inactive). For `C[C@H]1CN([C@@H](C)CO)C(=O)Cc2cc(NC(=O)Nc3ccc(C(F)(F)F)cc3)ccc2O[C@@H]1CN(C)S(=O)(=O)c1ccc(Cl)cc1` the value was -15.1% (inactive); for `C[C@@H]1CN([C@H](C)CO)C(=O)c2cc(NC(=O)c3ccncc3)ccc2O[C@H]1CN(C)Cc1ccc(Oc2ccccc2)cc1`, 85.4% (active); for `CC(C)NC(=O)N(C)C[C@@H]1Oc2c(cccc2N(C)C)C(=O)N([C@H](C)CO)C[C@@H]1C`, -30.9% (inactive). For `C[C@@H]1CN([C@H](C)CO)C(=O)c2cccc(NC(=O)Nc3ccc(C(F)(F)F)cc3)c2O[C@H]1CN(C)S(=O)(=O)c1ccc(Cl)cc1` the value was 36.7% (inactive); for `C[C@@H]1CN([C@H](C)CO)C(=O)Cc2cc(NC(=O)Nc3ccc(C(F)(F)F)cc3)ccc2O[C@@H]1CN(C)S(=O)(=O)c1ccccc1`, 70% (active). For `C[C@H]1CN([C@@H](C)CO)C(=O)Cc2cc(NC(=O)Cc3cn(C)c4ccccc34)ccc2O[C@@H]1CN(C)Cc1ccc(C(F)(F)F)cc1` the value was 65.6% (active); for `Cc1noc(C)c1NC(=O)Nc1ccc2c(c1)C(=O)N([C@H](C)CO)C[C@H](C)[C@@H](CN(C)S(=O)(=O)c1cn(C)cn1)O2`, -7.25% (inactive); for `C[C@H]1CN([C@@H](C)CO)C(=O)c2cccc(NC(=O)Nc3ccc(C(F)(F)F)cc3)c2O[C@@H]1CN(C)Cc1ccccc1`, 8.46% (inactive).

With `COc1ccc(S(=O)(=O)Nc2ccc3c(c2)C(=O)N([C@H](C)CO)C[C@H](C)[C@@H](CN(C)Cc2ccc(-c4ccccc4)cc2)O3)cc1`, the activity score (inhibition) is 55.9% (active).

In the case of `C[C@H](CO)N1C[C@H](C)[C@H](CN(C)C(=O)Nc2ccc(C(F)(F)F)cc2)Oc2ccc(NC(=O)C3CC3)cc2C1=O`, the activity score (inhibition) was -9.99% (inactive). For `C[C@H](CO)N1C[C@H](C)[C@@H](CN(C)Cc2ccccc2)Oc2ccc(NC(=O)Nc3ccc4c(c3)OCO4)cc2C1=O` the value was -2% (inactive); for `C[C@H]1CN([C@@H](C)CO)C(=O)c2cccc(NC(=O)CCCCCC(=O)Nc3ccccc3N)c2O[C@H]1CN(C)C(=O)Nc1ccccc1`, -8.85% (inactive); for `C[C@H](CO)N1C[C@H](C)[C@H](CN(C)C)Oc2ncc(/C=C/c3ccccc3)cc2C1=O`, 71.7% (active).

For the molecule `C[C@@H]1CN([C@H](C)CO)C(=O)c2cccc(NC(=O)CCCCCC(=O)Nc3ccccc3N)c2O[C@H]1CN(C)CC1CCCCC1`, the activity score (inhibition) is 62.4% (active).

Turning to `C[C@H](CO)N1C[C@H](C)[C@H](CN(C)S(=O)(=O)c2cn(C)cn2)Oc2c(NC(=O)c3ccc(-c4nccs4)cc3)cccc2C1=O`, the activity score (inhibition) is -7.9% (inactive).

Consider `CC(C)NC(=O)N(C)C[C@H]1Oc2ccc(NS(C)(=O)=O)cc2CC(=O)N([C@@H](C)CO)C[C@H]1C`, for which the activity score (inhibition) is -20.6% (inactive). For `C[C@@H]1CN([C@H](C)CO)C(=O)Cc2cc(NC(=O)Nc3ccc4c(c3)OCO4)ccc2O[C@@H]1CN(C)Cc1ccc(C(=O)Nc2ccccc2N)cc1` the value was 63.9% (active); for `C[C@@H]1CN([C@@H](C)CO)C(=O)Cc2cc(NC(=O)Cc3ccccc3)ccc2O[C@@H]1CN(C)Cc1ccc(Oc2ccccc2)cc1`, 65.6% (active). Consider `Cc1ccc(S(=O)(=O)N(C)C[C@H]2Oc3ccc(NS(=O)(=O)c4ccccc4)cc3CC(=O)N([C@@H](C)CO)C[C@H]2C)cc1`, for which the activity score (inhibition) is 57.7% (active).

Consider `C[C@H]1CN([C@@H](C)CO)C(=O)Cc2cc(NS(=O)(=O)c3cccs3)ccc2O[C@@H]1CN(C)Cc1ccc(Oc2ccccc2)cc1`, for which the activity score (inhibition) was 42.4% (inactive). For `COc1ccc(CN(C)C[C@H]2Oc3ccc(NC(=O)Cc4ccccc4)cc3CC(=O)N([C@@H](C)CO)C[C@@H]2C)cc1` the value was 71.7% (active). For `CC(C)NC(=O)Nc1ccc2c(c1)C(=O)N([C@H](C)CO)C[C@H](C)[C@H](CN(C)Cc1ccc(C(=O)O)cc1)OCCCC[C@@H](C)O2` the value was -25.6% (inactive).
